Shown are actives, neighbours in structure and some others; about 2% of the full set was active somewhere.
TDP43 rescue = qHTS of TDP-43 Inhibitors; TDP-43 expressing yeast growth rescue, BacTiter-Glo, 24 h; 410,000 compounds, 1.8% hits; Potency, µM (doses to about 46.1 µM), inactives show at the top dose growth rescue (activation), actives largely listed as activators; note: potency is the fitted concentration of half-maximal effect; % of control where 0% means no effect; nearly all actives have a fitted effect of over 50% in size
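Galactose-induced TDP-43 yeast, OD600=0.02, compound pinned; 24 hr, 30 deg C; BacTiter-Glo luminescence for growth. Inhibitors of TDP-43 toxicity read as activators.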
FUS yeast rescue = qHTS for Suppressors of FUS Proteinopathy: Primary screen using FUS-linked yeast assay | 390,000 compounds, 0.24% hits | S. cerevisiae FUS-expressing, growth rescue, OD600, 24 h | AID 1347120, 2019 | Potency, µM (top dose mostly 76.6 µM), most hits filed as activators;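 note: potency is the fitted concentration of half-maximal effect; plate controls were DMSO vehicle for no effect and reference control for full effect; nearly all actives have a fitted effect of over 55% in size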
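Read-out: OD at 600 nm after 24hr at 30C, reporting rescue of FUS-induced yeast toxicity. Cells at OD 0.005 in galactose (2%) minimal medium; compounds tested in a dilution series; CP55940 titration from 92uM final as control.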
Abeta rescue = qHTS for compounds that reverse cellular toxicity of Amyloid beta (A-beta) peptide in yeast: Primary Screen; Potency, µM (doses to about 46.1 µM), hits mostly activators; yeast expressing A-beta42, growth rescue, OD600, 48 h; response scale: 0% DMSO, 100% iron-clioquinol control; 410,000 compounds, 0.063% hits; note: potency is the fitted concentration of half-maximal effect; nearly all actives have a fitted effect of over 55% in size
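Yeast A-beta toxicity model in growth medium with pinned compounds, 48 h at 30 C; growth read as absorbance at 600 nm. Normalized to FeCl3/clioquinol equimolar mix (positive) and DMSO (negative).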
IDH1 R132H inh = qHTS for Inhibitors of mutant isocitrate dehydrogenase 1 (IDH1): qHTS | IDH1-R132H enzyme, NADPH consumption, diaphorase/resazurin fluorescence | Isocitrate dehydrogenase [NADP] cytoplasmic (Homo sapiens), O75874 | 390,000 compounds, 0.093% hits | Potency, µM (doses to about 76.6 µM), without a hit: at the top dose activity change, negative = inhibition, usual class: inhibitors; note: potency is the fitted concentration of half-maximal effect; % is set by controls: 0 for no effect and ±100 for the full control effect; nearly all actives have a fitted effect of over 65% in size
Target sequence (O75874 whole entry R132H, stated change not applied): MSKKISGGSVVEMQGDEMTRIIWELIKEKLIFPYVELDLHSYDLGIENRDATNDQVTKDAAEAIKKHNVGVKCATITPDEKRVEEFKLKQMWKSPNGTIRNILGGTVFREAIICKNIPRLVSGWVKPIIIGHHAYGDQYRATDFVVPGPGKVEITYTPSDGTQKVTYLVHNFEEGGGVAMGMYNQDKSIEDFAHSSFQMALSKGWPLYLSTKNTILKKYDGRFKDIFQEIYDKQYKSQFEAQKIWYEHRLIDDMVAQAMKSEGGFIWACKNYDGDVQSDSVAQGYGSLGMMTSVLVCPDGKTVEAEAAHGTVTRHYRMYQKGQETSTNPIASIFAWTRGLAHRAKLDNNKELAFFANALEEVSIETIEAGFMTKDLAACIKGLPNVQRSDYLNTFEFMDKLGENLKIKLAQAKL
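IDH1-R132H (0.5 ug/mL dispensed) in pH 7.5 Tris buffer was preincubated 30 min with compound, then given a substrate mix of 0.016 mM NADPH and 2 mM alpha-KG for 80 min at room temperature; remaining NADPH was read by diaphorase/resazurin fluorescence.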
aSyn yeast inh = qHTS of alpha-syn Inhibitors. Yeast expressing alpha-synuclein, growth rescue, BacTiter-Glo, 24 h. 370,000 compounds, 0.14% hits. AID 652106, 2013. Potency, µM (top dose mostly 46.1 µM), without a hit: top-dose growth rescue (activation), actives largely listed as activators; note: potency is the fitted concentration of half-maximal effect; % of control where 0% means no effect; nearly all actives have a fitted effect of over 65% in size
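Rescue of yeast growth: cells expressing toxic alpha-synuclein, induced in galactose at OD600 0.02, incubated with compound 24 h at 30 C. ATP luminescence quantified growth; inhibitors of toxicity appear as activators.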
LDHA inh = qHTS assay for inhibitors of human lactate dehydrogenase; purified LDHA, NADH/diaphorase-resazurin fluorescence; active compounds read low; activity change, % (values are at about 110 or 230 µM); 480,000 compounds, 0.15% hits; AID 1347041, 2019; in the data active = activity change below about -30%; inconclusive = mostly about -25% to -30%;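 note: plate controls were DMSO wells for no effect and wells without enzyme for full effect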
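Human LDH5 (2 nM) was incubated with 0.06 mM NADH and 0.2 mM pyruvate for 5 min at room temperature in Tris pH 7.4. Remaining NADH was coupled through diaphorase/resazurin, and resorufin fluorescence was read at 0 and 20 min.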
IDH1 autofl = qHTS for Inhibitors of mutant isocitrate dehydrogenase 1 (IDH1): Cherrypicks Autofluorescence Interference; shares compounds with IDH1 R132H inh; Resorufin detection reagent fluorescence interference, cell-free; inhibition of signal, % at 51.2 µM; 750 tested, under 10 active; AID 623980, 2012;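 note: 0% = wells with normal resorufin and full inhibition = wells lacking resorufin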
WT IDH1 inh = qHTS for Inhibitors of mutant isocitrate dehydrogenase 1 (IDH1): Cherrypicks in WT IDH1. shares compounds with IDH1 R132H inh. WT IDH1 enzyme, NADPH diaphorase/resazurin fluorescence. Potency, µM (top dose mostly 115 µM), without a hit: at the top dose activity change, negative = inhibition, most hits filed as inhibitors. 750 compounds, 9% hits. AID 623995, 2012;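 note: potency is the fitted concentration of half-maximal effect; 0% = full WT IDH1 enzyme control and full inhibition = no enzyme wells; nearly all actives have a fitted effect of over 55% in size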
Target sequence (O75874 whole entry, looked up): as the sequence (O75874 whole entry R132H, stated change not applied) above, with H132R counted along it
IDH1 R132H conf = qHTS for Inhibitors of mutant isocitrate dehydrogenase 1 (IDH1): Confirmation of Cherrypicks; shares compounds with IDH1 R132H inh; IDH1 R132H enzyme, NADPH diaphorase/resazurin fluorescence; Potency, µM (highest dose often 76.6 µM), inactives show top-dose activity change, negative = inhibition, most hits filed as inhibitors; 750 compounds, 83% hits; AID 624002, 2012; note: potency is the fitted concentration of half-maximal effect; nearly all actives have a fitted effect of over 50% in size
* hit, by the source's call; i = inactive; ? = inconclusive; · = no result shown; [ ] = remark or other dose. Unless noted, calls come from the whole dose curve; as a rule, active = well fitted curve in the direction sought with a large enough effect; inconclusive = small, poorly fitted or top-dose-only effect, or another doubt; inactive = no such curve, though single readings can be large; an effect the other way counts as inactive or inconclusive.

SMILES	TDP43 rescue	FUS yeast rescue	Abeta rescue	IDH1 R132H inh	aSyn yeast inh	LDHA inh	IDH1 autofl	WT IDH1 inh	IDH1 R132H conf
O=C(NCC1CCCCC1)c1ccc([N+](=O)[O-])cc1	-43.4%	i	i	1.9%	-0.4%	-4.8	·	·	·
c1ccc(-c2csc3ncnc(NCc4ccccn4)c23)cc1	?	i	i	-0.6%	7.2%	-11.7	·	·	·
COc1ccc(N(C)C(=O)c2ccc3c(Cl)c4c(nc3c2)CCCC4)c(OC)c1	9.1%	?	i	?	5.7%	-2.4	-6.5	-0.1%	39.8µM*
COc1ccc(C2C(C(=O)Nc3ccccc3)=C(C)Nc3nc(-c4ccccc4Cl)nn32)cc1OC (stereo not given)	28.2%	?	i	-5.9%	·	-3.5	·	·	·
Cc1nc2ccc(C(=O)N3CCOCC3)cc2nc1C	·	·	·	·	·	-3.2	·	·	·
O=C1CN(c2nc(-c3cccs3)nc3sc4c(c23)CCCC4)CCN1	20.3%	35.5µM*	i	52.1µM*	19.9%	-1.2	-14.3	?	28.2µM*
O=C(c1ccncc1)N1N=C(c2ccc(Cl)cc2)CC1c1ccccc1O (stereo not given)	23.9%	i	i	52.1µM*	11.7%	-5.7	2.2	-2.1%	35.5µM*
O=C(CCc1nc(-c2ccncc2)no1)Nc1ncc(Cc2ccccc2)s1	·	·	·	·	·	0.9	·	·	·
COc1ccccc1N1CCN(C(=O)Cc2ccc(Cl)cc2)CC1	2.4%	i	i	1.1%	21.1%	2.4	·	·	·
CC(C)(C)c1ccc(S(=O)(=O)Nc2ccc(Cc3ccncc3)cc2)cc1	-14.7%	·	i	?	-5.3%	2.8	-1.1	-5.7%	20µM*
O=C(CCl)N1CCN(S(=O)(=O)c2ccc3c(c2)CCC3)CC1	?	i	i	46.5µM*	0.1%	0.8	-5.6	-24.3%	28.2µM*
O=C1OC(C(=O)Nc2cccc3ncccc23)Cc2ccccc21 (stereo not given)	·	·	·	·	·	0.4	·	·	·
CCN(CC(=O)Nc1ccccc1C(F)(F)F)Cc1coc(-c2ccc(C)cc2C)n1	·	·	·	·	·	-0.5	·	·	·
NNC(=O)CSc1c(-c2ccccc2)c2cc(Cl)ccc2[nH]c1=O	4.4%	i	i	?	-10.2%	-4.3	-14.2	-18.7%	-24.9%
Cc1n[nH]c(C)c1S(=O)(=O)N(CC(=O)NCc1ccc(F)cc1)c1ccc(C(C)C)cc1	·	·	·	·	·	19.0	·	·	·
CCCOc1ccc(C2C(C(=O)c3ccc(C)o3)=C(O)C(=O)N2Cc2ccco2)cc1OCC (stereo not given)	6.5%	?	i	52.1µM*	2.5%	-0.9	-1.5	5.5%	?
Cc1cc(NC(=O)CCC(=O)N(c2ccccc2)C(C(=O)NC2CCCC2)c2ccccc2F)no1 (stereo not given)	-6.6%	i	i	?	6.3%	-6.3	-1.1	5.1%	22.4µM*
N/C(=N\OC(=O)CC1CCCCC1)c1cccc([N+](=O)[O-])c1	?	i	i	11.5%	-11.7%	-6.2	·	·	·
COc1cc(N(C(=O)Cc2cccs2)C(C(=O)NC2CCCCC2)c2ccc(C)cc2)ccc1-n1cnnn1 (stereo not given)	-17.5%	i	i	23.3µM*	-5.3%	0.2	-5.6	0.2%	7.08µM*
CCc1ccc(NC(=O)CSC2=Nc3ccccc3C3=NC(CC(=O)NCc4cccs4)C(=O)N23)cc1 (stereo not given)	8.4%	i	i	2.6%	·	-0.1	·	·	·
COC(=O)c1c(NC(C)=O)sc(Cc2ccccc2)c1C	11.6%	i	i	?	-8.0%	2.9	-6.3	4.7%	50.1µM*
Cc1ccc(-c2cc(C(=O)O)c3ccc(Br)cc3n2)o1	·	·	·	·	·	13.5	·	·	·
CC(=O)N1CCc2c(sc3c2c(=O)n(CCc2ccccc2)c(=O)n3Cc2ccccc2C)C1	35.5µM*	?	i	12.6µM*	·	0.4	-11.3	0.8%	11.2µM*
CCc1ccc(CN(C(=O)c2cc(=O)c3cc(Cl)ccc3o2)C2CCS(=O)(=O)C2)cc1 (stereo not given)	·	·	·	·	·	-3.6	·	·	·
Cc1noc(NS(=O)(=O)c2ccc(NS(=O)(=O)c3ccc(C(C)(C)C)cc3)cc2)c1C	6.6%	i	i	39.8µM*	-1.6%	-1.7	9.4	-6.9%	11.2µM*
SMILES	TDP43 rescue	FUS yeast rescue	Abeta rescue	IDH1 R132H inh	aSyn yeast inh	LDHA inh	IDH1 autofl	WT IDH1 inh	IDH1 R132H conf
CCCNc1nc2ccccc2nc1C(=O)Nc1cccc(OC)c1	·	·	·	·	·	-2.9	·	·	·
Cc1ccc(N2C(=O)c3n[nH]c(C)c3C2c2ccc(O)cc2)cc1 (stereo not given)	·	·	·	·	·	-10.0	·	·	·
O=C(COC(=O)/C=C/c1cccc(Cl)c1)NC1CCCC1	12.6µM*	i	i	10.4%	-3.2%[1.84 µM]	-1.6	·	·	·
CC(=O)NC1(C(F)(F)F)C(=O)Nc2c1c(=O)[nH]c(=O)n2Cc1ccccc1 (stereo not given)	·	·	·	·	·	-3.5	·	·	·
COc1ccc(/C=C/c2c([N+](=O)[O-])c(=O)n(C)c(=O)n2C)cc1OC	-14.3%	i	i	3.3%	-8.6%	-1.0	·	·	·
COCc1ccc(-c2c(-c3ccc(OC)cc3)oc(=O)c3cc(OC)c(OC)cc23)cc1	28.8%	?	i	31.6µM*	5.4%	-15.7	-5.0	-4.2%	10µM*
COc1ccc(N(C(=O)c2ccco2)C(C(=O)NC2CCCC2)c2ccccc2)cc1 (stereo not given)	-6.7%	i	i	?	2.5%	-3.6	0.3	11.1%	39.8µM*

Screening data as filed in PubChem BioAssay.
